TLR4-MyD88 BLA = inhibitors of human TLR4-MyD88 binding; inhibition, % at 8.4 µM; 0.18% of 200,000 active; HeLa CL3-4 TLR4/MyD88 BLA complementation, FRET ratio; O00206+Q99836; in the data active means inhibition above about 25%;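 further: 0% = vehicle and 100% = reference inhibitor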
ANO1 activ = mouse TMEM16A channel activation, primary screen | 0.3% of 340,000 active | Q8BHY3 | HEK293 TMEM16A/YFP-H148Q/I152L, iodide quench fluorescence; active compounds read low | B-score at 10 µM;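 active means fluorescence-ratio B-score plate-corrected deviation score at least 3 library SD below zero, with starting fluorescence score within 5 deviations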;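 further: channel opened by trigger with iodide after compound preincubation; score built on the fluorescence ratio of max minus min over baseline; more negative score means more quench and so TMEM16A activation or potentiation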
GRK2 inh = blocks RNA aptamer binding to human GRK2; P25098; bead flow cytometry, FAM-aptamer displacement from GRK2; inhibition of aptamer binding, % at 10 µM; 0.59% of 330,000 active; AID 488847;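 active means inhibition of aptamer binding above 40%, roughly 3 SD of noise, on plates passing a quality check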;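 further: median bead fluorescence of bound FAM aptamer so fluorescent compounds give negative values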
Target sequence (P25098 whole entry, looked up): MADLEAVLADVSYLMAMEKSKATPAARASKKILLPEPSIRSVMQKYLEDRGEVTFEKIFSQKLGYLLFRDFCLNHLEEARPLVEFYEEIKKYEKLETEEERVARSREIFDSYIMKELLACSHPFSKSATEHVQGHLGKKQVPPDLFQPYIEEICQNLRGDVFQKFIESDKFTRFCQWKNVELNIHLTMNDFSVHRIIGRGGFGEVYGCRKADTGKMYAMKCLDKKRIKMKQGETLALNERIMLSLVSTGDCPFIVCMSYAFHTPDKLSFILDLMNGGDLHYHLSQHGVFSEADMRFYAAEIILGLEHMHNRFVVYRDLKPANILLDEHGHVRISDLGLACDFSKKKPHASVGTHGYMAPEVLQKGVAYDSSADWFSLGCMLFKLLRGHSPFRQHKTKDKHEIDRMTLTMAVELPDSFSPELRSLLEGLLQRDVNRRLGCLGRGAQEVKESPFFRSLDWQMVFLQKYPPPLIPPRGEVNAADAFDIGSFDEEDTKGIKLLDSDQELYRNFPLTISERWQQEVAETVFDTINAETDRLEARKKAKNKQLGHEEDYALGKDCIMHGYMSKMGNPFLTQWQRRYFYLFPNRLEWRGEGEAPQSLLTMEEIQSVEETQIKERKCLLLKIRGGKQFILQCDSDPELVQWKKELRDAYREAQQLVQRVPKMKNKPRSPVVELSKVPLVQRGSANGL
TMEM16A inh = mouse TMEM16A channel inhibition, primary screen; Q8BHY3; normalized B-score (activity score, 25-100; higher = stronger inhibition) at 10 µM; AID 588511; 1.2% of 310,000 active; HEK293 TMEM16A/YFP iodide influx fluorescence, ionomycin;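 active means ratio plate-corrected score three or more library SD toward inhibition, starting fluorescence score within five deviations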;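 further: score derived from kinetic fluorescence span divided by baseline fluorescence per well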
NOD2-RIPK2 inh = NOD2-RIPK2 protein interaction inhibition | 0.38% of 360,000 active | O43353 | CHO BLA complementation NOD2-RIPK2, CCF4 ratio | inhibition, % at 4.98 µM | AID 624267; in the data active means inhibition above about 21%;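 further: 0% = vehicle only and 100% = reference blocker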
TLR9-MyD88 block = inhibitors of human TLR9-MyD88 binding. CHO BLA complementation TLR9-MyD88, CCF4 FRET ratio. inhibition, % at 4.98 µM. 0.21% of 340,000 active. AID 504734;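 active means inhibition above the mean over all tested compounds plus 3 SD, cut at about 21% in these data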;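 further: 0% = DMSO only wells and 100% = clavulanate BLA inhibitor control wells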
TMEM16A reconf = TMEM16A (mouse) chloride channel inhibition, re-confirmation; inhibition, % at 10 µM; HEK293 TMEM16A/YFP-H148Q, iodide quench fluorescence; ionomycin added to raise cell calcium; shares compounds with TMEM16A inh; 39% of 2,300 active;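 active means mean duplicate percent inhibition, scaled so buffer wells are 0 and the reference blocker 100, over three buffer SD above buffer mean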
HEK293 Ca mobil = calcium mobilization counter-screen hit for TMEM16A inhibitor series; shares compounds with TMEM16A inh; TMEM16A/YFP HEK293, Fluo4 calcium mobilization; calcium response (% of ionomycin), % at 10 µM; 2% of 2,300 active; AID 652231;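 active means duplicate-averaged calcium signal over 20% of the ionomycin maximum, relative to buffer baseline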;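 further: each well's signal is peak minus trough fluorescence divided by its pre-addition baseline; 0% = buffer wells and 100% = ionomycin wells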
Parental YFP cnt = parental YFP-HEK293 iodide quench counter-screen activity | shares compounds with TMEM16A inh | ionomycin | YFP ratio F(max-min)/F0 at 10 µM | 2,300 tested, under 10 active | AID 652233;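 active means yellow fluorescent protein signal ratio exceeding the buffer control mean by over 5 SD of those controls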;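 further: ratio is mean of duplicate wells from kinetic YFP trace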
ClC-1 inh = blocks the rat ClC-1 voltage-dependent chloride channel; shares compounds with TMEM16A inh; CHO ClC-1-YFP, iodide influx fluorescence quench; iodide control reads 0, buffer control 100; ratio percent, % at 10 µM; 2,300 tested, under 10 active; AID 652236;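 active means duplicate-mean ratio percent above the mean of iodide-only control wells, which defines zero, plus 5 of their SD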;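 further: higher percent means stronger block of ClC-1 iodide influx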
* = called active by the depositor. Only some compounds are listed: those with a hit (about 2.2% of all), similar ones and a draw of the others.

CCOC(=O)N1CCC(NC(=O)C(CC(C)C)NC(=O)C2CCC(C)CC2)CC1 (centres undefined) was read as TLR4-MyD88 BLA 8.9, ANO1 activ inactive, GRK2 inh 1.0, TMEM16A inh 100*, NOD2-RIPK2 inh -8.7, TLR9-MyD88 block 0.5, TMEM16A reconf inactive, HEK293 Ca mobil inactive, Parental YFP cnt -1.1 and ClC-1 inh -2.0.
For CC(NS(=O)(=O)c1ccc2c(c1)CC(C)N2C(=O)C1CC1)c1ccccc1 (centres undefined) the results were ANO1 activ inactive, GRK2 inh 1.0, TMEM16A inh inactive, NOD2-RIPK2 inh 1.5 and TLR9-MyD88 block 5.5.
Screening Cc1nc(SCC(N)=O)c([N+](=O)[O-])[nH]1 returned TLR4-MyD88 BLA 0.7, ANO1 activ inactive, GRK2 inh 1.0, TMEM16A inh inactive, NOD2-RIPK2 inh -2.8 and TLR9-MyD88 block -4.0.
`COc1ccccc1C(=O)NCCCN1CCCC1=O` gave TLR4-MyD88 BLA -10.6, ANO1 activ inactive, GRK2 inh 0.0, TMEM16A inh 25*, NOD2-RIPK2 inh 1.0, TLR9-MyD88 block -7.5, TMEM16A reconf inactive, HEK293 Ca mobil inactive, Parental YFP cnt -1.12 and ClC-1 inh -16.5.
Screening O=C(NCc1ccccc1Cl)c1csc([C@@H]2C[C@H](O)[C@@H](CO)O2)n1 returned NOD2-RIPK2 inh 8.4.
`Cc1ccc(NC(=O)CSC2=C(C#N)C(c3ccco3)CC(=O)N2)cc1` (centres undefined) gave TLR4-MyD88 BLA -11.9, ANO1 activ inactive, GRK2 inh 0.0, TMEM16A inh 25*, NOD2-RIPK2 inh 0.9, TLR9-MyD88 block -5.8, TMEM16A reconf inactive, HEK293 Ca mobil inactive, Parental YFP cnt -1.05 and ClC-1 inh -12.0.
Screening COc1cc(OC)cc(C2=Cc3ccccc3C(CC(C)=O)N2c2ccc(C#CCCO)cc2)c1 (centres undefined) returned NOD2-RIPK2 inh 8.7.
For Cc1cccc(C(=O)OCC(=O)Nc2ccc(N3CCCCC3)cc2)c1O the results were TLR4-MyD88 BLA -6.6, ANO1 activ inactive, GRK2 inh 0.0, TMEM16A inh inactive, NOD2-RIPK2 inh -6.0, TLR9-MyD88 block 7.9, TMEM16A reconf inactive, HEK293 Ca mobil inactive, Parental YFP cnt -1.21 and ClC-1 inh -16.5.
`CC(=O)NCCC(=O)Nc1nc(-c2ccc3ccccc3c2)cs1` gave ANO1 activ inactive, NOD2-RIPK2 inh 10.2 and TLR9-MyD88 block -0.5.
Screening COc1ccc(C(c2c[nH]c3ccccc23)c2c[nH]c3ccccc23)cc1O returned TLR4-MyD88 BLA -7.5, ANO1 activ inactive, GRK2 inh 1.0, TMEM16A inh 100*, NOD2-RIPK2 inh -6.4, TLR9-MyD88 block 2.4, TMEM16A reconf 31.5%*, HEK293 Ca mobil inactive, Parental YFP cnt -0.883 and ClC-1 inh -1.0.
Screening Cc1c(C(=O)OCCOc2ccccc2)[nH]c2c1C(=O)CCC2 returned TLR4-MyD88 BLA 3.1, ANO1 activ inactive, GRK2 inh 3.0, TMEM16A inh 100*, NOD2-RIPK2 inh 3.9, TLR9-MyD88 block 2.2, TMEM16A reconf 25.0%*, HEK293 Ca mobil inactive, Parental YFP cnt -0.804 and ClC-1 inh -13.0.
Screening CCCCCCCCN1C(=O)[C@H](CC(=O)NCc2cccs2)C[C@@]2(C(=O)OC)CC(C)(C)CC=C12 returned NOD2-RIPK2 inh 1.5.

From PubChem BioAssay
